Laboratory results from PubChem BioAssay AID1159580 (chemical genetic matrix, 2015).
“And” between values parts separate entries of the source, which are not always exact repeats. Equal values may be shown once. Screen size: about 5,500 compounds; about 2,000 (36%) were called active. Inconclusive results (about 18%) are left out. The list shows a part of the results. A number with no mark means an inactive call. No stated cut-off is given here; in the data, active means normalized growth mostly below about 0.91 (no sharp cut-off); inconclusive means no clear call, values can overlap the other calls; inactive means mostly above about 0.92.

Experiment: chemical genetic growth profiling, strain panel (AID 1159580);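 further: tested at 20 µM; growth read once vehicle control cultures reached saturation at 30 °C; 1 = growth at the plate median or of vehicle wells; lower values mean less growth of the strain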
Conditions: S. cerevisiae deletion strains, growth OD
[1] = locus YHR030C, strain SLT2, active compounds read low
[2] = locus YHR079C, strain IRE1, active compounds read low
[3] = locus YJL095W, strain BCK1, active compounds read low
[4] = locus YJR066W, strain TOR1, active compounds read low
[5] = locus YLR113W, strain HOG1, active compounds read low
[6] = locus YNL183C, strain NPR1, active compounds read low
[7] = locus YOR231W, strain MKK1, active compounds read low
[8] = locus YPL256C, strain CLN2, active compounds read low

Work on `CC(=O)Oc1cc(C)c2c(c1C(OC(C)=O)OC(C)=O)Oc1c(c(C)c(OC(C)=O)c3c1C(OC(C)=O)OC3=O)OC2=O` (stereo not drawn) yielded a normalized growth (locus YAL013W, strain DEP1, active compounds read low) of 0.98, a normalized growth (locus YBR021W, strain FUR4, active compounds read low) of 1.01 and a normalized growth (locus YBR229C, strain ROT2, active compounds read low) of 0.989. It also gave a normalized growth (locus YCL029C, strain bik1, active compounds read low) of 0.98, a normalized growth (locus YDL035C, strain GPR1, active compounds read low) of 1.03 and a normalized growth (locus YDL074C, strain BRE1, active compounds read low) of 0.998. It also gave a normalized growth (locus YDL101C, strain DUN1, active compounds read low) of 0.983, a normalized growth (locus YDL134C, strain PPH21, active compounds read low) of 0.983 and a normalized growth (locus YDL185W, strain tfp1, active compounds read low) of 0.965. It also gave a normalized growth (locus YDL192W, strain arf1, active compounds read low) of 1.01, a normalized growth (locus YDR101C, strain arx1, active compounds read low) of 1.03 and a normalized growth (locus YDR162C, strain NBP2, active compounds read low) of 0.998. The normalized growth (locus YDR318W, strain mcm21, active compounds read low) was 0.98, the normalized growth (locus YDR388W, active compounds read low) was 0.982 and the normalized growth (locus YDR502C, strain sam2, active compounds read low) was 0.968. It also gave a normalized growth (locus YEL061C, strain CIN8, active compounds read low) of 0.985, a normalized growth (locus YER110C, active compounds read low) of 0.97 and a normalized growth (locus YER155C, strain BEM2, active compounds read low) of 1.01. For the same compound, the normalized growth (locus YER167W, strain BCK2, active compounds read low) was 0.995, the normalized growth (locus YGL078C, strain dbp3, active compounds read low) was 0.973 and the normalized growth (locus YGL086W, strain mad1, active compounds read low) was 0.995. The normalized growth (locus YGL248W, strain PDE1, active compounds read low) was 0.967, the normalized growth (locus YGR135W, strain pre9, active compounds read low) was 0.952 and the normalized growth (locus YGR252W, strain gcn5, active compounds read low) was 1.06. It also gave a normalized growth [1] of 0.952, a normalized growth (locus YHR079C, strain IRE1 (second series), active compounds read low) of 0.983 and a normalized growth [2] of 0.93. For the same compound, the normalized growth (locus YHR094C, strain hxt1, active compounds read low) was 0.978, the normalized growth (locus YHR129C, strain ARP1, active compounds read low) was 0.983 and the normalized growth (locus YHR200W, strain rpn10, active compounds read low) was 0.988. For the same compound, the normalized growth (locus YIL066C, strain RNR3, active compounds read low) was 0.983, the normalized growth (locus YIL073C, strain SPO22, active compounds read low) was 1.02 and the normalized growth (locus YIL125W, strain kgd1, active compounds read low) was 0.978. For the same compound, the normalized growth (locus YIR030C, strain dcg1, active compounds read low) was 0.964, the normalized growth [3] was 0.988 and 0.963 and the normalized growth (locus YJL134W, strain LCB3, active compounds read low) was 0.985. The normalized growth (locus YJL168C, strain set2, active compounds read low) was 0.991, the normalized growth (locus YJL187C, strain SWE1 (second series), active compounds read low) was 0.961 and the normalized growth [4] was 0.889. The normalized growth (locus YKL009W, strain mrt4, active compounds read low) was 1, the normalized growth (locus YKL068W, active compounds read low) was 0.969 and the normalized growth (locus YKL085W, strain MDH1 (second series), active compounds read low) was 0.97. For the same compound, the normalized growth (locus YKL085W, strain MDH1, active compounds read low) was 0.97, the normalized growth (locus YKR001C, strain vps1, active compounds read low) was 1 and the normalized growth (locus YLR039C, strain RIC1, active compounds read low) was 0.943. For the same compound, the normalized growth (locus YLR058C, strain SHM2, active compounds read low) was 0.993, the normalized growth (locus YLR102C, strain apc9, active compounds read low) was 0.974 and the normalized growth [5] was 0.832 (active). The normalized growth (locus YLR268W, strain sec22, active compounds read low) was 1.01, the normalized growth (locus YLR342W, strain FKS1 (second series), active compounds read low) was 1.06 and the normalized growth (locus YLR371W, strain rom2, active compounds read low) was 0.998. The normalized growth (locus YLR418C, strain cdc73, active compounds read low) was 0.989, the normalized growth (locus YML016C, strain PPZ1, active compounds read low) was 0.971 and the normalized growth (locus YML032C, strain rad52, active compounds read low) was 0.997. It also gave a normalized growth (locus YML124C, strain tub3, active compounds read low) of 0.968, a normalized growth (locus YMR078C, strain ctf18, active compounds read low) of 0.978 and a normalized growth (locus YMR223W, strain ubp8, active compounds read low) of 0.989. For the same compound, the normalized growth (locus YMR263W, strain SAP30, active compounds read low) was 0.982, the normalized growth (locus YMR307W, strain GAS1, active compounds read low) was 1.02 and the normalized growth (locus YNL067W, strain RPL9B, active compounds read low) was 0.983. The normalized growth (locus YNL128W, strain TEP1, active compounds read low) was 0.99, the normalized growth [6] was 0.911 and the normalized growth (locus YNL233W, strain BNI4, active compounds read low) was 0.973. The normalized growth (locus YNL250W, strain rad50, active compounds read low) was 0.921, the normalized growth (locus YNL271C, strain bni1, active compounds read low) was 0.968 and the normalized growth (locus YNL298W, strain CLA4, active compounds read low) was 0.967. It also gave a normalized growth (locus YNL307C, strain MCK1, active compounds read low) of 0.974, a normalized growth (locus YNR052C, strain pop2, active compounds read low) of 0.961 and a normalized growth (locus YOL012C, strain htz1) of 0.831. It also gave a normalized growth (locus YOL147C, strain pex11, active compounds read low) of 0.99, a normalized growth (locus YOR061W, strain CKA2, active compounds read low) of 0.982 and a normalized growth (locus YOR069W, strain VPS5, active compounds read low) of 0.974. The normalized growth (locus YOR136W, strain idh2, active compounds read low) was 1, the normalized growth (locus YOR144C, strain elg1, active compounds read low) was 0.978 and the normalized growth (locus YOR184W, strain ser1, active compounds read low) was 1.05. It also gave a normalized growth [7] of 0.942, a normalized growth (locus YOR316C, strain cot1, active compounds read low) of 0.978 and a normalized growth (locus YPL055C, strain LGE1, active compounds read low) of 1.05. It also gave a normalized growth (locus YPL241C, strain CIN2, active compounds read low) of 0.989, a normalized growth [8] of 0.892 and a normalized growth (locus YPR119W, strain clb2, active compounds read low) of 0.981. It also gave a normalized growth (locus YPR141C, strain kar3, active compounds read low) of 0.956, a normalized growth (locus YPR163C, strain tif3, active compounds read low) of 0.974 and a normalized growth (locus YPR167C, strain met16, active compounds read low) of 0.979. It also gave a normalized growth (strain wtn01, active compounds read low) of 1.04.
`CC(=O)Oc1cc(C)c2c(c1C=O)Oc1c(c(C)c(OC(C)=O)c3c1C(OC(C)=O)OC3=O)OC2=O` (stereo not drawn) gave a normalized growth [1] of 0.877, a normalized growth [2] of 0.883 and a normalized growth [3] of 0.905. For the same compound, the normalized growth [4] was 0.857, the normalized growth [5] was 0.821 (active) and the normalized growth [6] was 0.853. It also gave a normalized growth [7] of 0.876 and a normalized growth [8] of 0.829.
